Screening results deposited in PubChem by National Center for Advancing Translational Sciences (NCATS).
RORg inh: ROR gamma (mouse) transcription inhibition; Potency, µM (doses to about 53.6 µM), for the others: top-dose activity change, negative = inhibition, hits mostly inhibitors; Drosophila S2 Gal4-RORgamma UAS-luciferase reporter, 20 h; P51450; actives 5.4% (n = 310,000); AID 2551; also: potency is read from the fitted curve at half-maximal effect; nearly all actives have a fitted effect of over 60% in size
Target sequence (P51450 whole entry, looked up, the tested form may be a part): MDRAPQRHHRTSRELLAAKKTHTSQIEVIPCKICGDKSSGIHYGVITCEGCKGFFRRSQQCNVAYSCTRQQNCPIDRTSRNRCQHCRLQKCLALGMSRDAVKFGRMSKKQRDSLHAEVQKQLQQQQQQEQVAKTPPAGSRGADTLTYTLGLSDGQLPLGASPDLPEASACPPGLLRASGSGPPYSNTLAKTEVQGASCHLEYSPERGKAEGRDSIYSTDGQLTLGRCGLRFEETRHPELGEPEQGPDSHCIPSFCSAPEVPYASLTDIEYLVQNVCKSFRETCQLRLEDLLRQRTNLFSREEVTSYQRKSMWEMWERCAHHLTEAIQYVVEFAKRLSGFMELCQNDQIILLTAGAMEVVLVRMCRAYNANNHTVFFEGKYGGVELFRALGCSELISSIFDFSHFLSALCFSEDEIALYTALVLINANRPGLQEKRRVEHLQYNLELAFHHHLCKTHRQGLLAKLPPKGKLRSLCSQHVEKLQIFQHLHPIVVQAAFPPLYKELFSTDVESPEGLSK
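Compounds are pin-transferred onto Drosophila Schneider cells expressing a copper-inducible Gal4–ROR gamma transactivation domain fusion. After 1 hr, copper sulfate is added to 700 uM final; luciferase is read 20 hr later.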
DT40 TDP1 CPT: growth inhibition of DT40 Tdp1-/-;hTDP1 cells with camptothecin (screen for TDP1 inhibitors); Potency, µM (series often up to 46.2 µM), for the others: at the top dose activity change, negative = growth inhibition, actives largely listed as inhibitors; chicken DT40 Tdp1-/-;hTDP1 cells + 20 nM CPT, ATP luminescence, 48 h; actives 12% (n = 420,000); also: potency is read from the fitted curve at half-maximal effect; nearly all actives have a fitted effect of over 55% in size
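Chicken DT40 Tdp1-/- cells complemented with human TDP1, 400 cells/well, exposed to compounds plus 20 nM camptothecin for at least 48 h at 37 C; viability read as ATP content by CellTiter-Glo luminescence.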
DT40 TDP1 no CPT: qHTS for Inhibitors of human tyrosyl-DNA phosphodiesterase 1 (TDP1): qHTS in cells in absence of CPT; Potency, µM (highest dose often 46.2 µM), inactives show at the highest dose activity change, negative = growth inhibition, most hits filed as inhibitors; AID 686978, 2013; DT40 Tdp1-/- hTDP1 cells, no CPT, ATP luminescence, 48 h; actives 15% (n = 420,000); also: potency is read from the fitted curve at half-maximal effect; nearly all actives have a fitted effect of over 55% in size
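Cells were dispensed at 400 per well, compounds added by pin tool, plates incubated ≥48 hr at 37 °C, then CellTiter-Glo added for 30 min at room temperature before luminescence reading. Line: DT40 Tdp1-/- complemented with hTDP1; camptothecin omitted.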
ELG1 DNA repair: blocks ELG1-dependent DNA repair in HEK293T cells | HEK293T ELG1-luciferase reporter, luminescence, 16 h; DNA damage induced by 5-fluorouridine | AID 504467 | actives 2.3% (n = 330,000) | Potency, µM (doses to about 46.1 µM), for inactives: at the highest dose activity change, negative = inhibition, most hits filed as inhibitors; also: potency is read from the fitted curve at half-maximal effect; nearly all actives have a fitted effect of over 55% in size
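Quantitative HTS, concentration-response format. 2,000 cells/well co-treated with 5-fluorouridine and compound, 16 hr in 5% CO2 at 37 °C; ONE-Glo luminescence read after 30 min.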
Gal4-VP16 FLuc: counter-screen for ROR gamma inhibitors: Gal4-VP16 reporter. Potency, µM (doses to about 53.6 µM), inactives show at the highest dose activity, negative = inhibition, hits mostly inhibitors. AID 2546. actives 3.5% (n = 310,000). Drosophila S2 Gal4-VP16 UAS-luciferase, luminescence, 20 h;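 also: Gal4-VP16 expression switched on by copper sulfate through the metallothionein promoter; potency is read from the fitted curve at half-maximal effect; nearly all actives have a fitted effect of over 50% in size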
IL-1B inflam inh: blocks inflammasome-driven IL-1 beta release; actives 4.7% (n = 360,000); THP-1 LPS/ATP IL-1B secretion, AlphaLISA, 16 h; hits give low values; activity change, % at 57.5 µM; in the data active = activity change below about -50%; inconclusive = mostly about -30% to -49%
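THP-1 cells pretreated 1 hr with compounds (up to 57.5 uM final), then stimulated with LPS (250 ng/mL final) plus ATP (1.25 mM final); secreted IL-1B measured by AlphaLISA after 16 hr, decreased signal indicating inhibition.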
The depositor's hits bear a star; ? = inconclusive; / = no result given; [ ] = another dose, or the depositor's remark. Compounds with a hit are over-represented: about 21% of the library has one in this group of screens. Unless noted, calls follow the shape of the dose curve; as a rule, active = well fitted curve in the direction sought with a large enough effect; inconclusive = small, poorly fitted or top-dose-only effect, or another doubt; inactive = no such curve, though single readings can be large; an effect the other way counts as inactive or inconclusive. % is scaled to controls: 0 for no effect and ±100 for the full control effect.

SMILES	RORg inh	DT40 TDP1 CPT	DT40 TDP1 no CPT	ELG1 DNA repair	Gal4-VP16 FLuc	IL-1B inflam inh
COc1ccccc1NC(=O)CSc1nc2c(oc3ccccc32)c(=O)n1-c1ccc(C)cc1	/	18µM*	8.2µM*	/	/	/
COc1ccc(/C=C(\C#N)C(=O)NCc2ccccc2)cc1O	11%	-29%	-29%	-12%	-5%	-86*
CCN(CC)S(=O)(=O)c1cccc(NC(=O)c2cccc(S(=O)(=O)N3CCCC3)c2)c1	/	?	16µM*	?	/	-1
O=C(NCc1ccc(Cl)cc1)c1cnc2sc(N3CCCCCC3)nn2c1=O	/	15%	-1%	/	/	/
COC(=O)c1sc(NC(=O)COc2cccnc2[N+](=O)[O-])c(C(=O)OC)c1C	/	-29%	-24%	-20%	/	13
COc1cccc(NC(=S)NC(=O)/C=C/c2ccc(F)cc2)c1	7.1µM*	-1%	18%	-5%	?	?
O=C(NCCc1csc(-c2ccc(C(F)(F)F)cc2)n1)c1cccs1	?	?	18µM*	-26%	?	-29
COc1ccc(C(=O)NC2CCCc3c2cnn3-c2ccccc2F)o1 (stereo unspecified)	?	-29%	?	?	-25%	10
CCOc1ccc(NC(=O)c2sc3nc4n(c(=O)c3c2C)CCC4)cc1	8%	?	-13%	-1%	-11%	-12
CCc1cc(-c2n[nH]c(C)c2-c2nc(C)cs2)c(O)cc1OC	13µM*	0%	-28%	-12%	?	-78*
O=C(NCCCN1CCOCC1)c1ccc(CSc2ccc(Cl)cc2)cc1	18%	26µM*	21µM*	?	5%	-62*
CSc1ccc(CNC(=O)c2cc3c(=O)n(Cc4ccco4)ccc3nc2C)cc1	/	29µM*	23µM*	/	/	/
CCN1CCN(C(=O)/C=C/c2c(F)cccc2Cl)CC1	-3%	10%	0%	2%	3%	-5
CNc1nc(SCC(=O)Nc2ccccc2)nc(N2CCOCC2)n1	-1%	-10%	-27%	-12%	0%	-6
Cc1nn(-c2ccccc2)c(C)c1/C=N\N1CCN(c2ccc(Cl)cc2)CC1	30%	18µM*	10µM*	?	4%	-16
O=C(NC1CCCCC1)C(c1ccc2ncccc2c1)N(Cc1ccc2c(c1)OCO2)C(=O)c1ccc2c(c1)OCCO2 (stereo unspecified)	-31%	?	26µM*	?	-14%	-2
COc1cc(C(=O)N(C)C2CCCCC2)cc(OC)c1OC	/	?	?	/	/	16
CCOc1ccc(S(=O)(=O)NCc2ccncc2)cc1NC(=O)c1ccccc1F	-10%	-24%	1.5µM*	?	-14%	55
CCn1c(/C=C/c2c(C)n(CC)c3ccccc23)nc2ccccc2c1=O	17%	?	?	8%	-1%	29
C#CC[N+](C)(C)CC#Cc1ccccc1	2%	-2%	-11%	?	5%	-66*
Cc1cccc(C(=O)n2nc(-c3cccnc3)nc2NCc2ccc(F)cc2)c1	/	-14%	-27%	/	/	/
Oc1ccc(-c2cc(-c3ccc(O)cc3)nc(-c3ccccc3)n2)cc1	-15%	?	?	0%	-6%	-98*
COC(=O)c1ccc(/C=N/OCC(=O)NC2CCCC(C)C2C)cc1 (stereo unspecified)	24%	?	?	-15%	12%	4
COc1ccc(C(O)c2nc(-c3ccccc3C)cs2)cc1 (stereo unspecified)	/	?	?	/	/	16
